Test results published in PubChem BioAssay AID1903 (Southern Research Specialized Biocontainment Screening …, 2009).
“And” between values parts separate entries of the source, which are not always exact repeats. Equal entries are not always repeated. Hit rate of the full screen: of about 310,000 compounds, about 1,200 (0.39%) were called active. The rule behind the calls is not given here. These entries were drawn from the full list. Results with a measured potency or affinity are listed apart.

target: Large T antigen (Simian virus 40) (UniProt P03070); experiment: TAg ATPase/helicase activity blockers – biochemical (AID 1903); settings: SV40 large T antigen ATPase/helicase inhibition assay; at 20 µM; active compounds read high
Sequence (P03070 whole entry, looked up): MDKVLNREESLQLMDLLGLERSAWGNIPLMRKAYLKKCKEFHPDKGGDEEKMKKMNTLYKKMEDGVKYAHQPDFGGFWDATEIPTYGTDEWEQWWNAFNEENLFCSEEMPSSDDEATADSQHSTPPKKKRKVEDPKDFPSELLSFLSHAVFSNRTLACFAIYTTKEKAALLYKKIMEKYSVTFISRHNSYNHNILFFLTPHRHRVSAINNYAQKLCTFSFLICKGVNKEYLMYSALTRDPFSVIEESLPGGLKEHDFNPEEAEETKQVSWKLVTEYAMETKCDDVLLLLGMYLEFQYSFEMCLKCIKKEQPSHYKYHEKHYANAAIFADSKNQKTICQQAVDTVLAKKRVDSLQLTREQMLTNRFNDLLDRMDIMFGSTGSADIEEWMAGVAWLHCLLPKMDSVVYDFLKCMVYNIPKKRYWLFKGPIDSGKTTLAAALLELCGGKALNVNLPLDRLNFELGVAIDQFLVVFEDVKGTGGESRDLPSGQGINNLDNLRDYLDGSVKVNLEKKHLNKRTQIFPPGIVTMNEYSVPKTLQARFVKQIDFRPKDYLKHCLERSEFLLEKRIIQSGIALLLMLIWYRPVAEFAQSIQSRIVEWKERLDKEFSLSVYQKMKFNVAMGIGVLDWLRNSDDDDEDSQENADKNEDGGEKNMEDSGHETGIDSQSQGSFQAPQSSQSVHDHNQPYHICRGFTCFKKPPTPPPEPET

inhibition, inactive:
CC(CCc1ccc(O)cc1)NC1C2CC3CC(C2)CC1C3 (stereo unspecified) 2.61%
Cc1ccc(NC(=O)c2cc3ccccc3cc2O)cc1 0.83%
CCOC(=O)c1nn(-c2ccc3ccccc3c2)cc1O 27.5%
Cc1ccc(/C=C2\NC(=S)NC2=O)cc1[N+](=O)[O-] 10.5%
CN(C)c1ccc(/C=N/NC(N)=S)cc1[N+](=O)[O-] 3.04%
CC(C)OP(=O)(OC(C)C)C(C)NC(=O)Cc1ccccc1 (stereo unspecified) 8.79%
Brc1ccc(-c2cn3ccccc3n2)cc1 9.2%
CC(=O)Nc1cccc(-c2cn3ccc(C)cc3n2)c1 11.2%
Fc1ccc(-c2cn3ccccc3n2)cc1 0.64%
Cc1ccn2cc(-c3ccc(Br)cc3)nc2c1 8.41%
Cc1noc(C)c1C(=O)Nc1c(F)cc(F)cc1Br 0.97%
COc1cc(/C=C/C(=O)OCC(=O)NCc2ccco2)ccc1OC(F)F 8.29%
COc1ccc(CSc2nnc(-c3ccncc3)n2C)cc1F 3.25%
O=S(=O)(Nc1ccc(Br)cc1)c1cccc2cccnc12 11.5%
NS(=O)(=O)c1cccc2cccnc12 10.6% and 4.71%
CNS(=O)(=O)c1cccc2cccnc12 -1.68%
O=S(=O)(Nc1ccc(Cl)cc1)c1cccc2cccnc12 7.28%
COc1cccc2c1O/C(=N\O)C(C(=O)Nc1ccc(C)cc1)C2 (stereo unspecified) 8.2%
S=C(c1ccc(Br)cc1)N1CCCC1 6.77%
CCn1c(C)nc2cc(C(=O)N/N=C/c3ccc(OC)cc3)ccc21 29.8%
COc1cc(/C=N/NC(=O)c2ccoc2C)ccc1O 18%
COc1ccc(/C=N/NC(=O)c2ccoc2C)cc1OC 6.94%
CCn1c(C)nc2cc(C(=O)N/N=C/c3cccc(OC)c3O)ccc21 6.05%
COc1cc(/C=N/NC(=O)c2ccc3c(c2)OCCO3)c(Br)c(Br)c1O 29.5%
CCOc1ccc(/C=N/NC(=O)c2ccoc2C)cc1OC -2.86%
COc1cc(/C=N/NC(=O)c2ccc3c(c2)OCO3)ccc1O -30%
COc1cccc(/C=N/NC(=O)c2ccoc2C)c1O 9.61%
CCCCN(C)CCN1C(=O)C2C(C(=O)Nc3ccc(OC)cc3)C3C=CC2(O3)C1C(=O)NC1CCCCC1 (stereo unspecified) 1.82%
Cc1cccc(NC(=O)CSc2ccc3nnc(-c4cccnc4)n3n2)c1 6.51%
COC(=O)c1ccc(S(=O)(=O)NNC(=O)COc2ccc(C)cc2)cc1 6.42%
Cc1c(Nc2cc(N3CCCCCC3)c3nonc3c2[N+](=O)[O-])c(=O)n(-c2ccccc2)n1C 3.53%
CC1=C(C(=O)Nc2ccccc2)C(c2ccc(O)cc2)N2C(=O)CSC2=N1 (stereo unspecified) 3.32%
Cc1nn(-c2ccccc2)c(C)c1C(=O)OCC(=O)N1CC(=O)Nc2ccccc21 10.3%
Cc1ccc2c(C)c(C(=O)N(Cc3ccc(F)cc3)C3CCS(=O)(=O)C3)oc2c1 (stereo unspecified) 7.21%
O=C1CCCN1CCCNc1ncccc1[N+](=O)[O-] 1.65%
CCC(C)(O)c1[nH]c2ccc(C(=O)OC)cc2c1C (stereo unspecified) 2.01%
CCCCC(CC)C1OCC(C[N+]2(C)CCOCC2)O1 (stereo unspecified) 19.1%
Cc1occc1C(=O)N/N=C/C=C/c1ccccc1 24.7%
COc1ccc(/C=N/NC(=O)c2ccc(C)nc2)cc1O 33.4%
Cc1occc1C(=O)N/N=C/c1ccc(N(C)C)cc1 21.7%
COc1ccc(/C=N/NC(=O)c2cccnc2)cc1O 23.7%
CCN(CC)CC(=O)c1c(N)n(Cc2ccccc2)c(=O)n(C)c1=O 6.97%
Cc1ccc(OCCNCC(O)COc2ccccc2)cc1 (stereo unspecified) 6.77%
CC(=O)Nc1cc(-c2ccccc2)ccc1O 26.7%
CC(=O)/C=C(\C)Nc1ccccc1O 21.1%
CC(=O)c1ccc(N2C(=NC(=O)C3CCCCC3)SC3CS(=O)(=O)CC32)cc1 (stereo unspecified) 14.9%
Cc1cc(C(=O)CN2C(=O)NC(Cc3c[nH]c4ccccc34)C2=O)c(C)n1C (stereo unspecified) -1.66%
Cc1cs/c(=N\N=C\c2ccccc2)n1Cc1ccco1 2.6%
CC(C)=N/N=c1\scc(C)n1Cc1ccco1 9.97%
O=C(O)c1ccccc1O 13.6%
Nc1ccc(N)c(C(=O)O)c1 12.3%
Nc1ccc(C(=O)O)c(O)c1 2.41% and 26.8% and 24.4%
O=C(O)c1cccc(O)c1O 13%
O=C(OCc1nnc(-c2ccccc2)o1)C1CC(=O)N(c2ccccc2)C1 (stereo unspecified) 4.63%
COc1ccc(CCNCC(=O)Nc2ccccc2C(F)(F)F)cc1 4.81%
CCCCc1nnc(NC(=O)C2CCN(c3ncnc4sc(C)c(C)c34)CC2)s1 6.43%
Cc1ccc(-n2nc3c(=O)n(CC(=O)NCc4ccccc4Cl)nc(C)c3c2C)cc1 10.3%
CCOC(=O)C1=C(O)/C(=C\c2cc(C)n(-c3ccccc3F)c2C)N=C1C 5.39%
O=C(NCc1cccs1)C1CCCN1C(=O)Nc1ccc(F)cc1 (stereo unspecified) 12.8%
O=C(c1ccc(S(=O)(=O)Nc2ccccc2)cc1)N1CCCC(C(F)(F)F)C1 (stereo unspecified) 11.1%
CCNC(=O)O/N=C(\C)c1sc(-c2ccc(Cl)cc2)nc1C 1.49%
COc1cc(/C=C2\CCC/C(=C\c3ccc(O)c(OC)c3)C2=O)ccc1O 9.57%
CN=C1S/C(=C\c2ccc(O)c(Br)c2)C(=O)N1C 28.8%
COc1cc(/C=C2/C(=O)CNC2=O)ccc1O 37.6%
CN=C1S/C(=C\c2ccc(OCC(=O)OC)c(OC)c2)C(=O)N1C 3.67%
CCOc1cccc(/C=C2\NC(=S)N(c3ccccc3)C2=O)c1O 18.7%
CCOc1cc(/C=C2/NC(=O)N(CC(=O)OC)C2=O)ccc1OC 31.1%
CCOc1cc(/C=C2/NC(=O)N(CC(=O)Nc3cccc(C)c3)C2=O)ccc1O 12.6%
COc1cc(/C=C2/SC(=S)N(c3c(C)n(C)n(-c4ccccc4)c3=O)C2=O)ccc1O 27%
O=C(O)C1CC(=O)N(Cc2ccc(F)cc2)C1 (stereo unspecified) 0.55%
COc1ccc(NC(=O)CCNC(C)=O)cc1NS(=O)(=O)c1ccc(F)cc1 3.53%
CCc1ccccc1NC(=O)CNC(=O)CCc1nc2sc3c(c2c(=O)[nH]1)CCCC3 24.8%
Cc1cccc(C)c1N=Nc1c(C)cc(O)cc1C 12.6%
Cc1ccccc1C1N(c2nccs2)C(=O)C2CCCN21 (stereo unspecified) 12.4%
CCN(c1ccccc1)S(=O)(=O)c1cc(CN2C(=O)c3cccnc3C2=O)ccc1OC 13.8%
Cc1ccc(CNC(=O)/C=C/c2ccc(S(=O)(=O)N3CCOCC3)cc2)cc1 3.26%
NS(=O)(=O)c1cc(C(=O)OCC(=O)c2ccccc2)c(Cl)cc1Cl 2.42%
NCCCC[C@H](NC(=O)C1CCNCC1)c1nnc([C@@H](N)Cc2ccc(O)cc2)o1 2.89%
COc1cc(C=C2C(=O)c3ccccc3C2=O)cc(OC)c1OC 6.63%
COc1ccc(C=C2C(=O)c3ccccc3C2=O)cc1O 36.2%
COc1ccc(N=C2NC(=O)/C(=C/c3ccc(O)c(OC)c3)S2)cc1 28.3%
O=C1N/C(=C/c2ccco2)C(=O)N1Cc1ccccc1F 11.4%
COc1cc(/C=C2\NC(=S)N(C)C2=O)ccc1OCc1ccccc1F 15.8%
COC(=O)C1=C(C)N(CCc2ccccc2)C(=O)/C1=C\c1ccco1 10.5%
COc1cc(/C=C2/SC(=Nc3ccc(O)cc3)NC2=O)ccc1O 37.7%
COc1cc(/C=C2\C(=O)N(C)C(=S)N2C)ccc1O 17.2%
Cc1ccc(NC(=O)C2CCCN(c3nccc(C)n3)C2)c(C)c1 (stereo unspecified) 4.92%
Cc1sc2nc(CSCC(=O)Nc3c(F)cccc3F)[nH]c(=O)c2c1C 6.91%
COc1ccc(C(=O)Nn2c(C)nc3ccccc3c2=O)cc1OC -1.86%
Cc1ccc(NC(=O)CSc2ccc3nnc(CCNC(=O)c4ccccc4)n3n2)c(C)c1 9.38%
O=C(c1ccccc1F)N1CCN(C2CCC(c3ccccc3)CC2)CC1 (stereo unspecified) 18.6%
CC(C)(C)C(=O)NC(=O)Nc1ccccc1C(F)(F)F 2.7%
COC(=O)c1ccc(NC(=O)C2CCCN(S(C)(=O)=O)C2)cc1 (stereo unspecified) 3.57%
C=CCCN(C1CCCC1)S(=O)(=O)c1ccccc1Br 10.4%
O=C(Nc1nc2ccc(Cl)cc2s1)[C@@H]1CCCN1C(=O)c1cccs1 -3.98%
COC(=O)C1=C(C)N(Cc2ccc(C)cc2)C(=O)/C1=C\c1ccc(O)c(OC)c1 11.5%
Cc1c(N2C(=O)/C(=C/c3ccccc3)SC2=S)c(=O)n(-c2ccccc2)n1C 14.5%
Cc1c(N2C(=O)/C(=C\c3cccc4ccccc34)SC2=S)c(=O)n(-c2ccccc2)n1C 9.9%
CCOc1cc(/C=C2\C(=O)N(CCc3ccc(OC)c(OC)c3)C(C)=C2C(=O)OC)ccc1O 22.8%
CCOC(=O)C1=C(C)N(c2ccc(C)cc2)C(=O)/C1=C\c1ccc(O)c(OC)c1 33.5%
CCOC(=O)C1=C(C)N(c2ccc(OC)cc2)C(=O)/C1=C\c1ccc(O)c(OCC)c1 28.2%
